Results: PubChem BioAssay (NCATS)
Inconclusive results are not listed. Calls of active or inactive are those of the source. Calls come from the whole dose curve; as a rule, active = well fitted curve in the direction sought with a large enough effect; inconclusive = small, poorly fitted or top-dose-only effect, or another doubt; inactive = no such curve, though single readings can be large; an effect the other way counts as inactive or inconclusive. Where a SMILES comes first, the peptide text is derived from it. The star is where a group is joined. Hexanoyl = CCCCCC(=O)*

Columns and labels:
CRL-7250 = normal cell line; assay: Cytotoxic Profiling of Annotated Libraries Using Quantitative High-Throughput Screening (AID 1296008); settings: Five cell lines viability, CellTiter-Glo ATP luminescence, 48-72 h; max response: hits give low values; note: nearly all actives have a fitted effect of over 60% in size; for max response: % is set by controls: 0 for no effect and ±100 for the full control effect
Method in brief: (§1)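 Cells exposed to compounds for 48 or 72 hr at 37 degrees Celsius. Viability read as ATP-coupled luminescence with CellTiter-Glo after 10 min at room temperature.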

HEK293 = assay: as above; settings: Five cell lines viability, CellTiter-Glo ATP luminescence, 48-72 h; max response: hits give low values
Method in brief: as §1

HaCat [1] = assay: as above; settings: Five cell lines viability, CellTiter-Glo ATP luminescence, 48-72 h; max response: hits give low values
Method in brief: as §1

KB-3-1 = assay: as above; settings: Five cell lines viability, CellTiter-Glo ATP luminescence, 48-72 h; max response: hits give low values
Method in brief: as §1

NIH3T3 = assay: as above; settings: Five cell lines viability, CellTiter-Glo ATP luminescence, 48-72 h; max response: hits give low values
Method in brief: as §1

HACAT [2] = assay: qHTS assay to identify novel small-molecules to repurpose for Merkel cell carcinoma treatment (AID 1296009); settings: MCC and control cell lines, CellTiter-Glo viability, 72 h; at 44.8 µM (top of the series) unless noted; note: nearly all actives have a fitted effect of over 60% in size
Method in brief: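 Cells were treated for 72 hr at 37 degree celsius with compounds in 8- or 11-point dose response. Viability was read by CellTiter-Glo luminescence, normalized to no-cell (cytotoxicity) and DMSO controls.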

C33A = assay: Primary qHTS to identify gynecologic anti-cancer compounds using libraries of approved drugs and bioactive compounds (AID 1345084); settings: Gynecologic cancer cell panel viability, ATPlite luminescence, 48 h; series mostly up to 57.5 µM; note: % is set by controls: 0 for no effect and ±100 for the full control effect; nearly all actives have a fitted effect of over 55% in size
Method in brief: (§2)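 Cells, 1,000 per well, were allowed to settle for 16 h at 37 C before compound addition. Five concentrations were tested for 48 h, and viability was read by ATPlite luminescence after 15 min at room temperature.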

CAOV3 = assay: as above; settings: Gynecologic cancer cell panel viability, ATPlite luminescence, 48 h; series mostly up to 57.5 µM
Method in brief: as §2

CASKI = assay: as above; settings: Gynecologic cancer cell panel viability, ATPlite luminescence, 48 h; series mostly up to 57.5 µM
Method in brief: as §2

Es-2 = assay: as above; settings: Gynecologic cancer cell panel viability, ATPlite luminescence, 48 h; series mostly up to 57.5 µM
Method in brief: as §2

HeLa = assay: as above; settings: Gynecologic cancer cell panel viability, ATPlite luminescence, 48 h; series mostly up to 57.5 µM
Method in brief: as §2

Hek293T = assay: as above; settings: Gynecologic cancer cell panel viability, ATPlite luminescence, 48 h, control line for the selectivity index; series mostly up to 57.5 µM
Method in brief: as §2

JEG-3 = assay: as above; settings: Gynecologic cancer cell panel viability, ATPlite luminescence, 48 h; series mostly up to 57.5 µM
Method in brief: as §2

COc1cccc2c1c(O)c(C(=O)N(C)c1ccc(C(F)(F)F)cc1)c(=O)n2C
inactive: max response (CRL-7250) -1.12% | max response (HEK293) 3.79% | outcome (HaCat [1]) | max response (KB-3-1) 0.95% | max response (NIH3T3) 2.51% | outcome (HACAT [2]) | Potency (C33A) | Potency (CAOV3) | outcome (CASKI) | Potency (Es-2) | Potency (HeLa) | Potency (Hek293T) | Potency (JEG-3)

CCC(C)C(=O)O[C@H]1C[C@](C)(O)[C@]23OC(C)(C)[C@H](C[C@H](OC(=O)c4ccccc4)[C@]2(COC(C)=O)[C@H]1OC(=O)C(C)CC)[C@H]3OC(C)=O (stereo partly drawn)
inactive: max response (CRL-7250) -7.32% | max response (HEK293) -12.8% | outcome (HaCat [1]) | outcome (KB-3-1) | max response (NIH3T3) 4.39% | outcome (HACAT [2]) inactive [at 17.4 µM] | Potency (C33A) | Potency (CAOV3) | outcome (CASKI) | Potency (Es-2) | Potency (HeLa) | Potency (Hek293T) | Potency (JEG-3)

C=CC(C)(O)CC/C=C(\C)C1CC=C(C)C(=O)O1 (stereo not drawn)
inactive: outcome (CRL-7250) | max response (HEK293) -4.28% | outcome (HaCat [1]) | max response (KB-3-1) 2.69% | outcome (NIH3T3) | outcome (HACAT [2]) | Potency (C33A) | Potency (CAOV3) | outcome (CASKI) | Potency (Es-2) | Potency (HeLa) | Potency (Hek293T) | Potency (JEG-3)

CC1(C)CCC[C@]2(C)C1CC=C(CO)[C@H]2CC/C(=C/CO)CO (stereo partly drawn)
inactive: max response (CRL-7250) -11.4% | max response (HEK293) -9.82% | outcome (HaCat [1]) | max response (KB-3-1) -0.734% | max response (NIH3T3) 1.71% | outcome (HACAT [2]) | Potency (C33A) | Potency (CAOV3) | outcome (CASKI) | Potency (Es-2) | Potency (HeLa) | Potency (Hek293T) | Potency (JEG-3)

CCCCCC(=O)N1CCC[C@H]1C(=O)N[C@@H](Cc1ccc(O)cc1)C(=O)OC (Hexanoyl-Pro-Tyr-OMe)
inactive: max response (CRL-7250) 1.02% | max response (HEK293) 4.39% | outcome (HaCat [1]) | max response (KB-3-1) -0.528% | max response (NIH3T3) -4.54% | outcome (HACAT [2]) | Potency (C33A) | Potency (CAOV3) | outcome (CASKI) | Potency (Es-2) | Potency (HeLa) | Potency (Hek293T) | Potency (JEG-3)

Cc1ccc(COC(=O)N2CC[C@@H](CNc3ncccn3)[C@@H](F)C2)cc1
inactive: max response (CRL-7250) -0.943% | max response (HEK293) -31.7% | outcome (HaCat [1]) | max response (KB-3-1) -17.2% | max response (NIH3T3) -18.5% | outcome (HACAT [2]) | Potency (C33A) | Potency (CAOV3) | outcome (CASKI) | Potency (Es-2) | Potency (HeLa) | Potency (Hek293T) | Potency (JEG-3)

CC1(C)COC(=O)[C@@H]1O[C@@H]1O[C@H](CO)[C@@H](O)[C@H](O)[C@H]1O
inactive: max response (CRL-7250) 4.71% | max response (HEK293) 0.945% | outcome (HaCat [1]) | outcome (KB-3-1) | max response (NIH3T3) 0.729% | outcome (HACAT [2]) | Potency (C33A) | Potency (CAOV3) | outcome (CASKI) | Potency (Es-2) | Potency (HeLa) | Potency (Hek293T) | Potency (JEG-3)

COc1cc(C2Oc3c(OC)cc(CCCO)cc3C2CO)ccc1O (stereo not drawn)
inactive: outcome (CRL-7250) | max response (HEK293) 3.43% | outcome (HaCat [1]) | outcome (KB-3-1) | max response (NIH3T3) -0.27% | outcome (HACAT [2]) | Potency (C33A) | Potency (CAOV3) | outcome (CASKI) | Potency (Es-2) | Potency (HeLa) | Potency (Hek293T) | Potency (JEG-3)

COc1ccc(/C=C/C(N)=O)cc1OC
inactive: outcome (CRL-7250) | max response (HEK293) 3.65% | outcome (HaCat [1]) | outcome (KB-3-1) | max response (NIH3T3) 3.68% | outcome (HACAT [2]) | Potency (C33A) | Potency (CAOV3) | outcome (CASKI) | Potency (Es-2) | Potency (HeLa) | Potency (Hek293T) | Potency (JEG-3)

COc1cc(O)cc(C)c1C(=O)OC1C(CO)OC(n2ccc(=O)[nH]c2=O)C1OC(C)=O (stereo not drawn)
inactive: outcome (CRL-7250) | max response (HEK293) 2.97% | outcome (HaCat [1]) | max response (KB-3-1) 8.59% | max response (NIH3T3) -1.67% | outcome (HACAT [2]) inactive [at 17.4 µM] | Potency (C33A) | Potency (CAOV3) | outcome (CASKI) | Potency (Es-2) | Potency (HeLa) | Potency (Hek293T) | Potency (JEG-3)

CC1(C(=O)O)CC[C@]2(C(=O)OC3OC(CO)C(O)C(O)C3O)CC[C@]3(C)C(=CCC4[C@@]5(C)CC[C@H](OC6OCC(O)C(O)C6OC6OC(CO)C(O)C(O)C6O)C(C)(C)C5CC[C@]43C)C2C1 (stereo partly drawn)
inactive: max response (CRL-7250) 0.0336% | max response (HEK293) -7.14% | outcome (HaCat [1]) | outcome (KB-3-1) | max response (NIH3T3) 0.38% | outcome (HACAT [2]) inactive [at 9.27 µM] | activity change, negative = cytotoxicity (C33A) -1.33% [at 11.6 µM] | activity change, negative = cytotoxicity (CAOV3) -1.35% [at 11.6 µM] | activity change, negative = cytotoxicity (CASKI) -6.1% [at 11.6 µM] | activity change, negative = cytotoxicity (Es-2) 1.53% [at 11.6 µM] | activity change, negative = cytotoxicity (HeLa) 6.18% [at 11.6 µM] | activity change, negative = cytotoxicity (Hek293T) -2.26% [at 11.6 µM] | activity change, negative = cytotoxicity (JEG-3) -0.785% [at 11.6 µM]
